According to PubChem BioAssay AID624354 (Sanford-Burnham Center for Chemical Genomics, 2012):
The campaign covered roughly 360,000 compounds. About 3,800 (1.1%) were called active. Shown is part of a subset that was picked to be rich in actives. A number with no mark means an inactive call.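 The calls were made as follows: active = compounds causing at least 50% loss of cell viability in the single-dose screen, relative to plate controls; inactive = the rest.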

Assay: TRAIL-exposed caspase-8 expressing cell killing – NB7+C8 cells, ATPlite luminescence, TRAIL sensitizer project, primary screen (AID 624354)
Details: at 10 µM, active compounds read high

| Structure (SMILES) | inhibition (viability loss, TRAIL sensitization) |
| --- | --- |
| C[C@H]1COc2cc(N3CCSCC3)ccc2S(=O)(=O)N1 | -6.12% |
| C[C@@H](Nc1nc(-c2ccccc2)nc2c1oc1ccccc12)C(=O)O | -9.15% |
| CC1(C(=O)NS(=O)(=O)c2ccccc2)CCN1C(=O)Cc1ccc(-c2ccccc2)cc1 (stereo not given) | 4.55% |
| O=C(Nc1ccc(Cl)cn1)c1ccc2c(c1)OCCO2 | 64% (active) |
| Cc1ccc(S(=O)(=O)N(C)CC(=O)N2CCc3ccccc32)cc1 | -3.97% |
| COc1ccc2nc(Nc3nc(-c4cc5ccccc5oc4=O)cs3)sc2c1 | 69.2% (active) |
| Cc1ccccc1C1CC(c2cccs2)=NN1S(C)(=O)=O (stereo not given) | 1.64% |
| COc1ccc(NC(=O)c2ccc(OC)cc2)cc1 | 50.5% (active) |
| COc1ccc(C(=O)NCC[N+](C)(C)C)cc1 | -3.08% |
| COc1ccc(-n2nnnc2SCC(=O)NCc2cccs2)cc1 | 1.36% |
| Cn1cncc1C#Cc1c(-c2ccsc2)sc2ccccc12 | 0.155% |
| NC(=O)c1ccc(N2CCOCC2)nc1 | -4.39% |
| Cc1cccc2c1-c1sc(C(=O)NCCCN3CCc4ccccc4C3)cc1CO2 | 11.6% |
| O=C(CC1SC(N2CCOCC2)=NC1=O)Nc1ccccc1F (stereo not given) | 7.68% |
| CCOC(=O)C1CCCN(C(=O)c2ccc(N(C)C)cc2)CC1 (stereo not given) | -15.3% |
| COC(=O)[C@@]1(Sc2ccc(C)cc2)CC(=O)N(c2cccc(SC)c2)[C@@H]1c1ccccc1 | 24.6% |
| CC(C)COc1ccc(C(=O)NNC(=O)CCC(=O)c2cccs2)cc1 | -0.727% |
| CCn1cc(-c2cc(C(=O)O)on2)c(C)n1 | -6.48% |
| Cn1c(-c2ccco2)nc2cc3ccccc3cc21 | 89.4% (active) |
| O=C(CN(C(=O)c1csnn1)c1cccc(F)c1)NCc1ccc(F)cc1 | -4.16% |
| Cc1ccccc1OCC(=O)NCC(=O)OCC(=O)c1ccc2ccccc2c1 | -20.2% |
| O=C(NNS(=O)(=O)c1ccc([N+](=O)[O-])cc1)C1CCCCC1 | -2.99% |
| C=CCN(CC=C)C(=O)COC(=O)c1n[nH]c2ccccc12 | 9.77% |
| Cc1noc(C)c1COC(=O)COc1ccc(-c2ccccc2)cc1 | -21.6% |
| Cc1ccc(C(=O)O/N=C(\N)c2ccccn2)cc1Cl | 74.5% (active) |
| Cc1c(Nc2nc3ccccc3nc2NS(=O)(=O)c2cccs2)c(=O)n(-c2ccccc2)n1C | -7.01% |
| COc1cc(C=O)ccc1Oc1nnnn1-c1ccccc1 | 9.4% |
| Cc1nc2ccccc2c(C)c1C(=O)c1ccc(F)cc1 | 2.13% |

| Structure (SMILES) | inhibition (viability loss, TRAIL sensitization) |
| --- | --- |
| O=C(C(=O)N1CCC(c2ccccc2)CC1)c1ccccc1 | -9.02% |
| COC(=O)c1sc(NC(=O)c2ccc(OC)cc2OC)nc1C | 82.4% (active) |
| Cc1cc(C(=O)NCCc2ccc(Cl)cc2)c(C)o1 | -14.9% |
| CCCC(O)(CCC)C(=O)NN(C(=O)CCl)c1cccc(C)c1 | 5.97% |
| CCN(Cc1ccncc1)C(=S)Nc1ccccc1C | -14.3% |
| O=c1[nH]c(CCl)nc2cc(-c3ccc(Cl)cc3)sc12 | 94.8% (active) |
| Cc1ccc(SC(=O)COc2ccc(C)c(C)c2)cc1 | 3.37% |
| COCCNC(=O)CN(C(=O)CCC(=O)Nc1cc(C)on1)c1ccc(C)cc1C | 12.5% |
| C/C(=N\NC(=O)c1ccc(C)cc1)C1C(=O)c2ccccc2C1=O | 8.6% |
| CCOc1cc(/C=N/NC(=O)c2c(C)nc3ccc(Cl)cn23)ccc1O | -7.66% |
| O=C(CN1CCc2cc3c(cc2C1)OCCCO3)Nc1ccccc1 | -22% |
| Cc1ccc(-c2c3c(=O)n(C)c(=O)n(C)c3cn2-n2cnnc2)cc1 | -15.5% |
| CN(CC(=O)Nc1c(Cl)cccc1Cl)C(=O)c1ccncc1 | -1.41% |
| Cn1c(=O)[nH]c(=O)c2c1[nH]c(=S)n2Cc1ccccc1 | 7.43% |
| CCOC(=O)C1=C(C)OC(N)=C(C#N)C1c1cncc(-c2ccc(F)cc2)c1 (stereo not given) | -2.49% |
| Cc1cc(Cl)c(S(=O)(=O)Nc2ccc3c(c2)OCCO3)cc1OCC(N)=O | 1.34% |
| O=C(Nc1cccc(F)c1)N1C2CCC1CC(O)(c1cccnc1)C2 (stereo not given) | -0.997% |
| Cc1ccc(-c2cc(C(=O)N/N=C/C=C/c3ccco3)c3ccccc3n2)cc1C | 61.5% (active) |
| CC1C(C)N(C(=O)CCl)c2ccccc2N1C(=O)CCl (stereo not given) | 88.6% (active) |
| CCOc1ccc(-c2nnc(-c3ccco3)o2)cc1 | 55.3% (active) |
| COc1ccc(N2CCN(C(CNS(=O)(=O)c3ccc(C)cc3)c3ccccc3)CC2)cc1 (stereo not given) | -6.83% |
| COc1ccc(-c2cn3ccc(C)cc3n2)cc1 | 87.1% (active) |
| COC(C(=O)Nc1ccc(S(=O)(=O)Nc2ccc(C)c(C)c2)cc1)c1ccccc1 (stereo not given) | 5.37% |
| COc1cc(OC)cc(-c2nc(=S)n3ccsc3n2)c1 | -7% |
| O=[N+]([O-])c1ccc(N=NNc2ccc([N+](=O)[O-])cc2)cc1 | 13.8% |
| O=CNc1cc(-c2ccc(C(=O)N3CCOCC3)cc2)cn2c(-c3ccc(F)cc3)cnc12 | 19.1% |
| Cc1nc(C(F)(F)F)ccc1C(=O)N1CCC1(C)C(=O)NS(=O)(=O)c1ccccc1 (stereo not given) | -0.681% |
